Experimental data as given in the supplement of paper PMC9262897, “Low-cost anti-mycobacterial drug discovery using engineered E. coli” (Nature Communications, 2022).
Where a name gives a salt, the structure may show the parent alone. ± gives the standard deviation of the averaged measurements.

Each compound was assayed on E. coli TESEC Mtb DapB (assay: growth (OD600 after 10 h); higher = more growth (less inhibition)). Conditions: arabinose induction (level): High; compound 0.1 mM; raw OD600 reference: median of DMSO wells […], cell-free background 0.041.
Experimental: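 TESEC E. coli strains in which the native enzyme is deleted and replaced by arabinose-inducible Mtb Asd, DapB, CysH or TrpD, each grown in its selective medium. Strains were screened against the Prestwick library at 0.1 mM and 1% DMSO in 384-well format at low and high arabinose induction. Growth is read as OD600 after 10 h in triplicate.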

Compared with `C[C@]12Cc3c[nH]nc3C[C@@H]1CC[C@@H]1[C@@H]2CC[C@@]2(C)[C@H]1CC[C@]2(C)O` [Stanozolol], `C[C@]12COC(=O)C[C@@H]1CC[C@@H]1[C@@H]2CC[C@@]2(C)[C@H]1CC[C@]2(C)O` [Oxandrolone] is lower in growth: 0.219 ± 0.018 for the first, 0.14 ± 0.0074 for the second.

Going from `CCN(C(C)=O)c1cccc(-c2ccnc3c(C#N)cnn23)c1` [Zaleplon] to `CC[C@@H](CO)NC(=O)[C@@H]1C=C2c3cccc4[nH]cc(c34)C[C@H]2N(C)C1` [Methylergometrine maleate], the growth falls from 0.179 ± 0.013 to 0.129 ± 0.028.

Compared with `CN1[C@@H]2CC[C@H]1C[C@@H](OC1c3ccccc3CCc3ccccc31)C2` [Deptropine citrate], `CN1[C@@H]2CC[C@H]1C[C@@H](OC(=O)C(CO)c1ccccc1)C2` (stereo not given in full) [Atropine sulfate monohydrate] is higher in growth: 0.0744 ± 0.011 for the first, 0.199 ± 0.015 for the second.

`CC(=O)[C@H]1CC[C@H]2[C@@H]3CC[C@H]4C[C@H](O)CC[C@]4(C)[C@H]3C(=O)C[C@]12C` [Alfaxalone] and `C[C@]12CC[C@H](O)C[C@H]1CC[C@@H]1[C@@H]2CC[C@]2(C)[C@@H](C3=CC(=O)OC3)CC[C@]12O` [Digitoxigenin] are within error of each other in growth: 0.155 ± 0.031 for the first, 0.165 ± 0.0087 for the second.

Compared with `NCCCNCCSP(=O)(O)O` [Amifostine], `CCCC[N+]1(C)[C@@H]2CC(OC(=O)[C@H](CO)c3ccccc3)C[C@H]1[C@@H]1O[C@@H]12` (stereo not given in full) [Butylscopolammonium (n-) bromide] is higher in growth: 0.196 ± 0.0064 for the first, 0.216 ± 0.011 for the second.

`O=C(CCCN1CCC2(CC1)C(=O)NCN2c1ccccc1)c1ccc(F)cc1` [Spiperone] and `C[C@]12CCC(=O)C=C1C=C[C@@H]1[C@@H]2CC[C@@]2(C)[C@H]1CC[C@@]2(O)CCC(=O)O` [Canrenoic acid potassium salt] are within error of each other in growth: 0.188 ± 0.013 for the first, 0.196 ± 0.012 for the second.

Compared with `S=C(NC1CCCCC1)N1CCC(c2cnc[nH]2)CC1` [Thioperamide maleate], `CC[C@@]1([C@@H]2O[C@@H]([C@H]3O[C@@](O)(CO)[C@H](C)C[C@@H]3C)C[C@@H]2C)CC[C@H]([C@]2(C)CC[C@]3(C[C@H](O)[C@@H](C)[C@@H]([C@@H](C)[C@@H](OC)[C@H](C)C(=O)O)O3)O2)O1` [Monensin sodium salt] is lower in growth: 0.201 ± 0.015 for the first, 0.162 ± 0.01 for the second.

`COP(=O)(OC)C(O)C(Cl)(Cl)Cl` (stereo not given) [Trichlorfon] and `CN(C)C(=O)Oc1cc(OC(=O)N(C)C)cc(C(O)CNC(C)(C)C)c1` (stereo not given) [Bambuterol hydrochloride] are within error of each other in growth: 0.208 ± 0.028 for the first, 0.193 ± 0.02 for the second.

Compared with `O=[N+]([O-])O[C@@H]1CO[C@H]2[C@@H]1OC[C@@H]2O` [Isosorbide mononitrate], `CN(C)[C@@H]1C(=O)C(C(N)=O)=C(O)[C@@]2(O)C(=O)C3=C(O)c4c(O)cccc4[C@@](C)(O)[C@H]3C[C@@H]12` [Tetracycline hydrochloride] is lower in growth: 0.176 ± 0.0055 for the first, 0.0495 ± 0.0014 for the second.

Going from `Cc1cc(C(C#N)c2ccc(Cl)cc2)c(Cl)cc1NC(=O)c1cc(I)cc(I)c1O` (stereo not given) [Closantel] to `CCCC(C)C1(CC)C(=O)NC(=O)NC1=O` (stereo not given) [Pentobarbital], the growth rises from 0.0896 ± 0.013 to 0.2 ± 0.01.

Same assay, conditions: arabinose induction (level): Low; compound 0.1 mM; raw OD600 reference: median of DMSO wells 0.227, cell-free background 0.041

First: C[C@]12Cc3c[nH]nc3C[C@@H]1CC[C@@H]1[C@@H]2CC[C@@]2(C)[C@H]1CC[C@]2(C)O [Stanozolol]
Second: C[C@]12COC(=O)C[C@@H]1CC[C@@H]1[C@@H]2CC[C@@]2(C)[C@H]1CC[C@]2(C)O [Oxandrolone]
The growth of the first is higher: 0.193 ± 0.0045 for the first, 0.154 ± 0.015 for the second.

`CCN(C(C)=O)c1cccc(-c2ccnc3c(C#N)cnn23)c1` [Zaleplon] and `CC[C@@H](CO)NC(=O)[C@@H]1C=C2c3cccc4[nH]cc(c34)C[C@H]2N(C)C1` [Methylergometrine maleate] are within error of each other in growth: 0.201 ± 0.0029 for the first, 0.156 ± 0.057 for the second.

Going from `CN1[C@@H]2CC[C@H]1C[C@@H](OC1c3ccccc3CCc3ccccc31)C2` [Deptropine citrate] to `CN1[C@@H]2CC[C@H]1C[C@@H](OC(=O)C(CO)c1ccccc1)C2` (stereo not given in full) [Atropine sulfate monohydrate], the growth rises from 0.069 ± 0.01 to 0.247 ± 0.019.

Going from `CC(=O)[C@H]1CC[C@H]2[C@@H]3CC[C@H]4C[C@H](O)CC[C@]4(C)[C@H]3C(=O)C[C@]12C` [Alfaxalone] to `C[C@]12CC[C@H](O)C[C@H]1CC[C@@H]1[C@@H]2CC[C@]2(C)[C@@H](C3=CC(=O)OC3)CC[C@]12O` [Digitoxigenin], the growth falls from 0.203 ± 0.028 to 0.171 ± 0.003.

`NCCCNCCSP(=O)(O)O` [Amifostine] and `CCCC[N+]1(C)[C@@H]2CC(OC(=O)[C@H](CO)c3ccccc3)C[C@H]1[C@@H]1O[C@@H]12` (stereo not given in full) [Butylscopolammonium (n-) bromide] are within error of each other in growth: 0.209 ± 0.0086 for the first, 0.232 ± 0.015 for the second.

`O=C(CCCN1CCC2(CC1)C(=O)NCN2c1ccccc1)c1ccc(F)cc1` [Spiperone] and `C[C@]12CCC(=O)C=C1C=C[C@@H]1[C@@H]2CC[C@@]2(C)[C@H]1CC[C@@]2(O)CCC(=O)O` [Canrenoic acid potassium salt] are within error of each other in growth: 0.218 ± 0.038 for the first, 0.211 ± 0.031 for the second.

Compared with `S=C(NC1CCCCC1)N1CCC(c2cnc[nH]2)CC1` [Thioperamide maleate], `CC[C@@]1([C@@H]2O[C@@H]([C@H]3O[C@@](O)(CO)[C@H](C)C[C@@H]3C)C[C@@H]2C)CC[C@H]([C@]2(C)CC[C@]3(C[C@H](O)[C@@H](C)[C@@H]([C@@H](C)[C@@H](OC)[C@H](C)C(=O)O)O3)O2)O1` [Monensin sodium salt] is lower in growth: 0.21 ± 0.008 for the first, 0.167 ± 0.0025 for the second.

`COP(=O)(OC)C(O)C(Cl)(Cl)Cl` (stereo not given) [Trichlorfon] and `CN(C)C(=O)Oc1cc(OC(=O)N(C)C)cc(C(O)CNC(C)(C)C)c1` (stereo not given) [Bambuterol hydrochloride] are within error of each other in growth: 0.272 ± 0.071 for the first, 0.211 ± 0.025 for the second.

First: O=[N+]([O-])O[C@@H]1CO[C@H]2[C@@H]1OC[C@@H]2O [Isosorbide mononitrate]
Second: CN(C)[C@@H]1C(=O)C(C(N)=O)=C(O)[C@@]2(O)C(=O)C3=C(O)c4c(O)cccc4[C@@](C)(O)[C@H]3C[C@@H]12 [Tetracycline hydrochloride]
The growth of the first is higher: 0.216 ± 0.03 for the first, 0.0516 ± 0.0028 for the second.

First: Cc1cc(C(C#N)c2ccc(Cl)cc2)c(Cl)cc1NC(=O)c1cc(I)cc(I)c1O (stereo not given) [Closantel]
Second: CCCC(C)C1(CC)C(=O)NC(=O)NC1=O (stereo not given) [Pentobarbital]
The growth of the first is lower: 0.0929 ± 0.01 for the first, 0.265 ± 0.014 for the second.
